The text below walks through data of PubChem BioAssay (EPA / NIEHS).

Active and inactive are the calls of the source. How the source made its calls: active means hit-call score of the fitted dose curve at least 0.9, where 1 is the maximum; inactive means score below 0.9.

The term AC50 denotes the concentration at which the activity in the assay is half-maximal.

Read-out in the first assay: Human Leukocyte Antigen - DR isotype (HLADR), HLA-DRA (gene 3122)
In words: BSK_CASM3C_HLADR: BioMAP Diversity Plus: CASM3C Assay for Human Leukocyte Antigen - DR isotype (HLADR) Biomarker Activity (AID 2283043).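 Further: cell-surface HLA-DR protein level quantified by ELISA.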 Particulars: primary human coronary artery smooth muscle cells; actives raise or lower the signal.
With `CN(C)C(=O)Nc1cccc(C(F)(F)F)c1`, the result was inactive.

In the case of `COP(=O)(NC(C)=O)SC` (configuration not stated), the outcome was inactive.

As to `CN(C)NC(=O)CCC(=O)O`, the outcome was inactive.

Take `C[Si](Cn1cncn1)(c1ccc(F)cc1)c1ccc(F)cc1`: the result was inactive.

As for `CCCOCC(=Nc1ccc(Cl)cc1C(F)(F)F)n1ccnc1`, the result was inactive.

Regarding `CC1=NNC(=O)N(/N=C/c2cccnc2)C1`, the outcome was inactive.

In the case of `C#CCC1=C(C)C(OC(=O)C2C(C=C(C)C)C2(C)C)CC1=O` (configuration not stated), the result was inactive.

For the compound `COP(=O)(OC)C(O)C(Cl)(Cl)Cl` (configuration not stated), the outcome was inactive.

Turning to `COP(=O)(OC)SCn1c(=O)oc2cc(Cl)cnc21`, the result was inactive.

On to `CCOP(=S)(Oc1cnc(C(C)(C)C)nc1)OC(C)C` (configuration not stated), for which the outcome was inactive.

Regarding `CNC(=O)ON=C(SC)C(=O)N(C)C`, the result was inactive.

As for `CCOP(=S)(OCC)SCCSCC`, the outcome was inactive.

Consider `CNc1cnn(-c2cccc(C(F)(F)F)c2)c(=O)c1Cl`, for which the result was inactive.

Take `CC1(C(=O)Nc2ccc(O)c(Cl)c2Cl)CCCCC1`: the outcome was inactive.

For the compound `CN1COCN(Cc2cnc(Cl)s2)C1=N[N+](=O)[O-]`, the outcome was inactive.

As for `CCCCSP(=O)(SCCCC)SCCCC`, the result was inactive.

Turning to `CC(C1CC1)C(O)(Cn1cncn1)c1ccc(Cl)cc1` (configuration not stated), the outcome was inactive.

Consider `CC[C@H](C)[C@H]1O[C@]2(C=C[C@@H]1C)C[C@@H]1C[C@@H](C/C=C(\C)[C@@H](O[C@H]3C[C@H](OC)[C@@H](O[C@H]4C[C@H](OC)[C@@H](NC)[C@H](C)O4)[C@H](C)O3)[C@@H](C)/C=C/C=C3\CO[C@@H]4[C@H](O)C(C)=C[C@@H](C(=O)O1)[C@]34O)O2`, for which the concentration at half-maximal activity (AC50) is 12.6 µM (active).

As for `CC(C)=CC1C(C(=O)OCN2C(=O)C3=C(CCCC3)C2=O)C1(C)C` (configuration not stated), the outcome was inactive.

`CC(Oc1cccc(Cl)c1)C(=O)O` (configuration not stated): the result was inactive.

Take `CCc1cccc(C)c1N(C(=O)CCl)C(C)COC` (configuration not stated): the result was inactive.

Regarding `Cc1nn(-c2cc(NS(C)(=O)=O)c(Cl)cc2Cl)c(=O)n1C(F)F`, the outcome was inactive.

With `N#CSCSC#N`, the AC50 is 21.4 µM (active).

Regarding `Cc1ccn2nc(S(=O)(=O)Nc3c(F)cccc3F)nc2n1`, the outcome was inactive.

Take `C[N+]1(C)CCCCC1`: the outcome was inactive.

On to `CCCOc1nn(C(=O)NS(=O)(=O)c2ccccc2C(=O)OC)c(=O)n1C`, for which the outcome was inactive.

Take `Nc1nc(N)nc(NC2CC2)n1`: the result was inactive.

As for `Nc1c(Cl)cc([N+](=O)[O-])cc1Cl`, the result was inactive.

As for `CCc1cccc(CC)c1N(COC)C(=O)CCl`, the outcome was inactive.

For the compound `CCCSP(=O)(OCC)Oc1ccc(Br)cc1Cl` (configuration not stated), the result was inactive.

On to `S=C1NCCN1`, for which the outcome was inactive.

Consider `CCOP(=S)(OCC)Oc1ccc([N+](=O)[O-])cc1`, for which the outcome was inactive.

Regarding `CCC(=O)Nc1ccc(Cl)c(Cl)c1`, the result was inactive.

Turning to `CCCCOC(=O)c1ccccc1C(=O)O`, the outcome was inactive.

For the compound `C#CC(C)(C)NC(=O)c1cc(Cl)cc(Cl)c1`, the outcome was inactive.

Take `COc1cc(OC)nc(Sc2cccc(Cl)c2C(=O)O)n1`: the result was inactive.

Read-out in a further assay: Macrophage colony-stimulating factor (MCSF), CSF1 (gene 1435)
In words: BSK_CASM3C_MCSF: BioMAP Diversity Plus: CASM3C Assay for Macrophage colony-stimulating factor (MCSF) Biomarker Activity (AID 2283044).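 Further: M-CSF protein amount quantified by ELISA after 24 h exposure.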 Particulars: primary human coronary artery smooth muscle cells; actives raise or lower the signal.
Regarding `CN(C)C(=O)Nc1cccc(C(F)(F)F)c1`, the outcome was inactive.

Consider `COP(=O)(NC(C)=O)SC` (configuration not stated), for which the outcome was inactive.

With `CN(C)NC(=O)CCC(=O)O`, the outcome was inactive.

Take `C[Si](Cn1cncn1)(c1ccc(F)cc1)c1ccc(F)cc1`: the result was inactive.

As for `CCCOCC(=Nc1ccc(Cl)cc1C(F)(F)F)n1ccnc1`, the result was inactive.

Turning to `CC1=NNC(=O)N(/N=C/c2cccnc2)C1`, the result was inactive.

With `C#CCC1=C(C)C(OC(=O)C2C(C=C(C)C)C2(C)C)CC1=O` (configuration not stated), the outcome was inactive.

In the case of `COP(=O)(OC)C(O)C(Cl)(Cl)Cl` (configuration not stated), the outcome was inactive.

In the case of `COP(=O)(OC)SCn1c(=O)oc2cc(Cl)cnc21`, the AC50 was 9.42 µM (active).

`CCOP(=S)(Oc1cnc(C(C)(C)C)nc1)OC(C)C` (configuration not stated): the outcome was inactive.

On to `CNC(=O)ON=C(SC)C(=O)N(C)C`, for which the result was inactive.

For `CCOP(=S)(OCC)SCCSCC`, the outcome was inactive.

Turning to `CNc1cnn(-c2cccc(C(F)(F)F)c2)c(=O)c1Cl`, the outcome was inactive.

For the compound `CC1(C(=O)Nc2ccc(O)c(Cl)c2Cl)CCCCC1`, the result was inactive.

In the case of `CN1COCN(Cc2cnc(Cl)s2)C1=N[N+](=O)[O-]`, the outcome was inactive.

Regarding `CCCCSP(=O)(SCCCC)SCCCC`, the AC50 was 29.4 µM (active).

Turning to `CC(C1CC1)C(O)(Cn1cncn1)c1ccc(Cl)cc1` (configuration not stated), the outcome was inactive.

As for `CC[C@H](C)[C@H]1O[C@]2(C=C[C@@H]1C)C[C@@H]1C[C@@H](C/C=C(\C)[C@@H](O[C@H]3C[C@H](OC)[C@@H](O[C@H]4C[C@H](OC)[C@@H](NC)[C@H](C)O4)[C@H](C)O3)[C@@H](C)/C=C/C=C3\CO[C@@H]4[C@H](O)C(C)=C[C@@H](C(=O)O1)[C@]34O)O2`, the concentration at half-maximal activity (AC50) is 11.6 µM (active).

`CC(C)=CC1C(C(=O)OCN2C(=O)C3=C(CCCC3)C2=O)C1(C)C` (configuration not stated): the outcome was inactive.

Regarding `CC(Oc1cccc(Cl)c1)C(=O)O` (configuration not stated), the outcome was inactive.

Turning to `CCc1cccc(C)c1N(C(=O)CCl)C(C)COC` (configuration not stated), the outcome was inactive.

With `Cc1nn(-c2cc(NS(C)(=O)=O)c(Cl)cc2Cl)c(=O)n1C(F)F`, the outcome was inactive.

For the compound `N#CSCSC#N`, the AC50 was 16.1 µM (active).

In the case of `Cc1ccn2nc(S(=O)(=O)Nc3c(F)cccc3F)nc2n1`, the outcome was inactive.

Consider `C[N+]1(C)CCCCC1`, for which the outcome was inactive.

For `CCCOc1nn(C(=O)NS(=O)(=O)c2ccccc2C(=O)OC)c(=O)n1C`, the result was inactive.

Regarding `Nc1nc(N)nc(NC2CC2)n1`, the outcome was inactive.

As to `Nc1c(Cl)cc([N+](=O)[O-])cc1Cl`, the outcome was inactive.

Consider `CCc1cccc(CC)c1N(COC)C(=O)CCl`, for which the result was inactive.

For the compound `CCCSP(=O)(OCC)Oc1ccc(Br)cc1Cl` (configuration not stated), the outcome was inactive.

With `S=C1NCCN1`, the result was inactive.

Consider `CCOP(=S)(OCC)Oc1ccc([N+](=O)[O-])cc1`, for which the outcome was inactive.

As to `CCC(=O)Nc1ccc(Cl)c(Cl)c1`, the outcome was inactive.

For the compound `CCCCOC(=O)c1ccccc1C(=O)O`, the outcome was inactive.

For the compound `C#CC(C)(C)NC(=O)c1cc(Cl)cc(Cl)c1`, the result was inactive.

With `COc1cc(OC)nc(Sc2cccc(Cl)c2C(=O)O)n1`, the result was inactive.
